ATXN2 expr inh – inhibitors of ATXN2 expression; HEK-293 ATXN2-luciferase reporter, luminescence, 24 h; Potency, µM (top dose mostly 57 µM), inactives show at the top dose activity change, negative = inhibition, actives largely listed as inhibitors; actives 0.72% (n = 360,000); note: % is set by controls: 0 for no effect and ±100 for the full control effect; nearly all actives have a fitted effect of over 55% in size
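ATXN2-luciferase reporter cells (luciferase flanked by upstream and downstream ATXN2 gene portions) were treated 24 h at 37 °C with compounds at up to 57 uM. SteadyGlo luminescence gave expression; GF-AFC fluorescence gave viability.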
RORgamma inh – blocks mouse ROR gamma transcriptional activity; Drosophila S2 Gal4-RORgamma UAS-luciferase reporter, 20 h; Potency, µM (series often up to 53.6 µM), without a hit: at the top dose activity change, negative = inhibition, usual class: inhibitors; actives 5.4% (n = 310,000); AID 2551; note: % is set by controls: 0 for no effect and ±100 for the full control effect; nearly all actives have a fitted effect of over 60% in size
Target sequence (P51450 whole entry, looked up, the tested form may be a part): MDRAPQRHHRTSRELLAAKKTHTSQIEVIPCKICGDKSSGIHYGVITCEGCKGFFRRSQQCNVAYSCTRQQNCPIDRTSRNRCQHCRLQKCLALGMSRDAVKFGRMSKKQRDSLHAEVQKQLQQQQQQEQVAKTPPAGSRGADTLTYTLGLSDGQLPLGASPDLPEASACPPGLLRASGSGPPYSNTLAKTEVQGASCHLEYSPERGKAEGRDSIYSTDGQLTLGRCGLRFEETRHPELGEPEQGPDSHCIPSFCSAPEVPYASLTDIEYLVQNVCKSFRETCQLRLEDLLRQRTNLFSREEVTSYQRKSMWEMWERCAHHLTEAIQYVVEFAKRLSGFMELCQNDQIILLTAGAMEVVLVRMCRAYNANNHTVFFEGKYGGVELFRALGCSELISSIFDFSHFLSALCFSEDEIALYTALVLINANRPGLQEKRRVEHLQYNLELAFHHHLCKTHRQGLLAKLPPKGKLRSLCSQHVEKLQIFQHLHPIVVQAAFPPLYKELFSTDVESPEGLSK
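Luminescence from a UAS-regulated Photinus luciferase reporter in stably transfected Drosophila Schneider cells is measured; decreased signal marks ROR gamma inhibition. Fusion expression is induced by 700 uM copper sulfate for 20 hr.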
TGFb inhibitor – blocks TGF-b signaling; Potency, µM (highest dose often 46.1 µM), inactives show top-dose activity, negative = inhibition, usual class: inhibitors; HepG2 CAGA-GFP TGF-b/SMAD3 reporter, GFP fluorescence, 18 h; TGF-beta stimulated, 500 pg/mL final; actives 1.2% (n = 410,000); note: % is set by controls: 0 for no effect and ±100 for the full control effect; nearly all actives have a fitted effect of over 65% in size
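Inhibition of TGF-beta-driven CAGA-GFP reporter expression in HEPG2 cells is measured by cellular GFP fluorescence after 18 h stimulation with 500 pg/mL recombinant TGF-beta in 1% FBS medium at 37 degrees C.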
S2 tox – viability counter-screen for ATXN expression inhibitors | actives 0.49% (n = 400,000) | S2 cells (HEK-293 line with an ATXN2-luciferase reporter) viability, CellTiter-Fluor protease fluorescence, 24 h | Potency, µM (titrated, usually from 56.7 µM), most hits filed as cytotoxic; note: nearly all actives have a fitted effect of over 40% in size
Gal4-VP16 FLuc – counter-screen for ROR gamma inhibitors: Gal4-VP16 reporter. Drosophila S2 Gal4-VP16 UAS-luciferase, luminescence, 20 h. actives 3.5% (n = 310,000). Potency, µM (highest dose often 53.6 µM), for the others: at the highest dose activity, negative = inhibition, most hits filed as inhibitors;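 note: Gal4-VP16 expression switched on by copper sulfate through the metallothionein promoter; % is set by controls: 0 for no effect and ±100 for the full control effect; nearly all actives have a fitted effect of over 50% in size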
HepG2 tox – HepG2 cytotoxicity, counter-screen for TGF-b inhibitors; HepG2 CAGA-GFP viability, ATP luminescence, 18 h; AID 588856; actives 0.76% (n = 410,000); Potency, µM (doses to about 46.1 µM), without a hit: at the highest dose activity change, negative = cytotoxicity, hits mostly cytotoxic
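HepG2 CAGA-GFP cells (1000/well, DMEM with 1% FBS) received compound, then TGF-beta at 500 pg/mL final, and were incubated 18 hours at 37 degrees C. Viability was read by CellTiter-Glo luminescence. Media-only wells were set as complete cell-killing and DMSO as no toxicity.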
The depositor's hits bear a star; i = inactive; ? = inconclusive; . = not tested or not shown; [ ] = dose if it differs, or a comment. This is a sample that favours compounds with a hit; in the whole collection about 6.1% have one here. Calls come from the whole dose curve; as a rule, active = well fitted curve in the direction sought with a large enough effect; inconclusive = small, poorly fitted or top-dose-only effect, or another doubt; inactive = no such curve, though single readings can be large; an effect the other way counts as inactive or inconclusive. Potency is the fitted concentration of half-maximal effect.

SMILES	ATXN2 expr inh	RORgamma inh	TGFb inhibitor	S2 tox	Gal4-VP16 FLuc	HepG2 tox
O=C(Nc1ccc(-c2nc3ccccc3s2)c(O)c1)C1=COCCO1	?	0.5µM*	-1%	i	?	-4%
OC1CCN(c2cc(-c3ccccc3)nc3cc(-c4ccc(F)cc4)nn23)CC1	-2%	-4%	-4%	i	-22%	-19%
CON(C)C(=O)CCN(C(=O)OC(C)(C)C)c1ccccc1	0%	.	27%	i	.	0.56µM*
CCCOc1ccc(NC(=O)C2CC(=O)N/C(=N/N=C(\C)CCc3ccc4c(c3)OCO4)S2)cc1 (stereo not given)	10%	?	-3%	i	-1%	-4%
CCOC(=O)c1c(C)[nH]c(C2=NNC(=NC3CC3)SC2)c1C	11µM*	?	-6%	i	?	-28%
CCN(CC)CCCNC(=O)c1ccc2c(c1)sc1nc(-c3ccc(C)cc3)cn12	.	.	-37%	.	.	6.3µM*
Cc1ccc(Nc2nc(=O)c3cccnc3s2)cc1	64%	40%	-17%	i	20%	-1%
CC(C)(C)c1ccc2c(c1)OC(C(=O)N/N=C\c1ccc[nH]1)CO2 (stereo not given)	?	7.9µM*	-7%	i	5µM*	-29%
COc1cc2c(=O)c(S(=O)(=O)c3ccccc3)cn(CC(=O)Nc3ccccc3C)c2cc1OC	-19%	.	-26%	i	.	-27%
Cc1ccc(C(=O)NCCN2C3=NC[C@@H](Cc4ccccc4)N3C[C@H]2Cc2ccc(O)cc2)cc1Br	25µM*	18%	16µM*	?	-13%	11µM*
O=[N+]([O-])c1ccccc1/C=N/n1c(C2CCCCC2)n[nH]c1=S	9%	?	?	i	35µM*	-14%
CCCCCCN1C=CC(=C2C(=O)c3ccccc3C2=O)C=C1	?	23%	8%	i	-9%	-23%
Oc1ccc2ccccc2c1C1Nc2cccc3cccc(c23)N1	-27%	?	?	i	?	-24%
Cc1nc2c(Br)cc(Br)cc2c(=O)n1-c1ccccc1NC1OCC(O)C(O)C1O (stereo not given)	?	.	6%	i	.	1.6µM*
CC(C)(C)C1CCc2c(sc(NC(=O)c3cccc(Cl)c3)c2C(=O)NCc2ccco2)C1 (stereo not given)	1%	.	1%	i	.	-15%
CCN(CC)S(=O)(=O)c1cccc(C(=O)Nc2sc3c(c2C#N)CCC(C)C3)c1 (stereo not given)	9%	.	-19%	i	.	-13%
COc1ccc(OC)c(NC(=O)C2=C(C)C(=O)OC23CCN(C(C)C)CC3)c1	6%	.	-2%	i	.	-52%
COc1ccc(S(=O)(=O)N(CCc2ccccc2)CC(=O)Nc2cc(C)ccc2C)cc1	-2%	.	?	?	.	-31%
CCOC(=O)c1c(C)[nH]c(C)c1S(=O)(=O)N1CCN(c2cc(Cl)ccc2C)CC1	.	.	?	.	.	-91%
COc1ccc(NCc2nc3ccccc3n2C)cc1	.	?	25%	i	-9%	-23%
CCOC(=O)c1c(NC(=O)c2nc(SC(C)C)ncc2Cl)sc2c1CCCC2	16%	.	16%	i	.	5%
NC(=O)c1cc(N2C(=O)C=CC2=O)ccc1Cl	?	7.1µM*	-13%	.	7.1µM*	0%
Cc1ccc(C)c(NC(=O)CSc2nc(=O)n(Cc3ccccn3)c3c2CCC3)c1	-8%	.	5%	i	.	5%
CCOC(=O)c1nnc(-c2ccccc2)nc1Sc1c(Cl)cccc1Cl	?	-28%	10µM*	?	18µM*	-115%
CCNCc1nc2cc(OC)c(OC)cc2c(=O)[nH]1	-6%	-12%	-7%	i	4%	-19%
COc1cc2c(-c3ccccc3Cl)nc3c(c(C)nn3-c3ccccc3)c2cc1OC	4%	.	?	i	.	-3%
CCCN(CCC)CCCNC(=O)c1cc2c(-c3ccc(Cl)cc3)nn(C)c2s1	?	.	?	25µM*	.	-46%
